Results from publication PMC7862700, “An all-to-all approach to the identification of sequence-specific readers for epigenetic DNA modifications on cytosine”.

Assays:
Assay in all cases: DAPPL (digital affinity profiling via proximity ligation, sequencing); 10 mM Tris-HCl pH 7.5, 50 mM NaCl, 1 mM DTT, 4% glycerol, room temperature, 30 min; GST-TFs on glutathione beads, 16-mer random dsDNA library, 0.1% formaldehyde crosslink after washing; high values mean tight binding
FLI1 = biological target: T1, FLI1 (Homo sapiens, UniProt Q01543 1-452); conditions: protein: recombinant; tags: N-terminal GST; dsDNA, one strand shown
T1 sequence: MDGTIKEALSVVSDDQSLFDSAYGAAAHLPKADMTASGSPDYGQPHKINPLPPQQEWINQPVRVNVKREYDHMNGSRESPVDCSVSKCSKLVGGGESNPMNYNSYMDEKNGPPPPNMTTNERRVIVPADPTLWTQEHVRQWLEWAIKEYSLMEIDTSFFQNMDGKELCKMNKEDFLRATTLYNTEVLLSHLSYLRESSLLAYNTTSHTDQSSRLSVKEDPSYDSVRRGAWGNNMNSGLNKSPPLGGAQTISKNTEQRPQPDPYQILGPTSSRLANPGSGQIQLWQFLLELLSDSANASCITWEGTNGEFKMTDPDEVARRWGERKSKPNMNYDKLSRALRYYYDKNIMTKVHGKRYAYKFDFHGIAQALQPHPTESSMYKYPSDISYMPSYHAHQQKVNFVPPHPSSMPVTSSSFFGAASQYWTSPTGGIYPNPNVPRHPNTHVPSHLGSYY
In short: (§1)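 Human transcription factors were made in yeast as GST fusions, captured on glutathione beads and barcoded with DNA. With a tag-only sample included, the pool was incubated with 200 nmole of a random double-stranded 16-mer DNA library in Tris/NaCl/DTT/glycerol buffer at room temperature for 30 min, then crosslinked with 0.1% formaldehyde after washing, ligated by proximity, amplified and sequenced. For binding signal, each hexamer's read frequency for a factor is divided by its frequency for the tag-only sample.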

ELK1 = biological target: T2, ELK1 (Homo sapiens, UniProt P19419 1-428); conditions: protein: recombinant; tags: N-terminal GST; dsDNA, one strand shown
T2 sequence: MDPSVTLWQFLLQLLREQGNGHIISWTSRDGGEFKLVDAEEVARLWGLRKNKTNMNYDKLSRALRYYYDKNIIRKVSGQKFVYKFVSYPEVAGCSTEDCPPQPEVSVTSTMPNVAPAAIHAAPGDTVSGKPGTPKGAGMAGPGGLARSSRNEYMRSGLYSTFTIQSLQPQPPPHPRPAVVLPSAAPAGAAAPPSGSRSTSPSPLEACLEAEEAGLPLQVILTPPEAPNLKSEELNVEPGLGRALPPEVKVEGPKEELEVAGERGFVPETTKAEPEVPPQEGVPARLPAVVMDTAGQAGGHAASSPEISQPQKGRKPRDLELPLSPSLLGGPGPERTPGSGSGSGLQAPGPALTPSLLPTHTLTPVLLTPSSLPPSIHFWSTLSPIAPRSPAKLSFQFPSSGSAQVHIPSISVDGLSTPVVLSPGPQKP
In short: as §1

GABPA = biological target: T3, GABPA (Homo sapiens, UniProt Q06546 1-454); conditions: protein: recombinant; tags: N-terminal GST; dsDNA, one strand shown
T3 sequence: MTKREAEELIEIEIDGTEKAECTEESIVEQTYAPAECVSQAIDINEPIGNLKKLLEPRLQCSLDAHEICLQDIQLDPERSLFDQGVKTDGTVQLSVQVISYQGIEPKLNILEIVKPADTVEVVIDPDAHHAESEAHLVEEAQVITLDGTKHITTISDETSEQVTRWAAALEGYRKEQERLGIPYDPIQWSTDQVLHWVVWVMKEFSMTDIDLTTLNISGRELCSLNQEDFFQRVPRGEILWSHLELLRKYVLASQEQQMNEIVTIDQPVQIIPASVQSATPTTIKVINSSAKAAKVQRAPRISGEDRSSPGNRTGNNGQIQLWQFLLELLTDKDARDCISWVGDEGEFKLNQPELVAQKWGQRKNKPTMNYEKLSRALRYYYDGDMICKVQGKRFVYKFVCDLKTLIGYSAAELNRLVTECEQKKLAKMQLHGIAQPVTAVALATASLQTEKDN
In short: as §1

ERG = biological target: T4, ERG (Homo sapiens, UniProt P11308 1-479); conditions: protein: recombinant; tags: N-terminal GST; dsDNA, one strand shown
T4 sequence: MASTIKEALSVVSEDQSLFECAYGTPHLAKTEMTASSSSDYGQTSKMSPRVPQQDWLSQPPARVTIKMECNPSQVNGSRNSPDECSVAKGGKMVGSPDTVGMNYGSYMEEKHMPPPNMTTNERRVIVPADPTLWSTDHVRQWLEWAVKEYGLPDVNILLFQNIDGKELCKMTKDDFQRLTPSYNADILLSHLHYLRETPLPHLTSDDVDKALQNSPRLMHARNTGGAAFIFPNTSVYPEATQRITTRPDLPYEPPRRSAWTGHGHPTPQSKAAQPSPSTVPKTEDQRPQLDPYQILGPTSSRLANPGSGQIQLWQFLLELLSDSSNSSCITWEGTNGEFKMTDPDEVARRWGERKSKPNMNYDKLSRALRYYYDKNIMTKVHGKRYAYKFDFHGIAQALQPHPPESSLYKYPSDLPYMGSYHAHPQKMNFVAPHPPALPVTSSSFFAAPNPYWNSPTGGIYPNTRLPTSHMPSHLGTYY
In short: as §1

ELF1 = ELF1 (Homo sapiens, UniProt P32519 1-619); conditions: protein: recombinant; tags: N-terminal GST; dsDNA, one strand shown
ELF1, sequence (P32519 whole entry): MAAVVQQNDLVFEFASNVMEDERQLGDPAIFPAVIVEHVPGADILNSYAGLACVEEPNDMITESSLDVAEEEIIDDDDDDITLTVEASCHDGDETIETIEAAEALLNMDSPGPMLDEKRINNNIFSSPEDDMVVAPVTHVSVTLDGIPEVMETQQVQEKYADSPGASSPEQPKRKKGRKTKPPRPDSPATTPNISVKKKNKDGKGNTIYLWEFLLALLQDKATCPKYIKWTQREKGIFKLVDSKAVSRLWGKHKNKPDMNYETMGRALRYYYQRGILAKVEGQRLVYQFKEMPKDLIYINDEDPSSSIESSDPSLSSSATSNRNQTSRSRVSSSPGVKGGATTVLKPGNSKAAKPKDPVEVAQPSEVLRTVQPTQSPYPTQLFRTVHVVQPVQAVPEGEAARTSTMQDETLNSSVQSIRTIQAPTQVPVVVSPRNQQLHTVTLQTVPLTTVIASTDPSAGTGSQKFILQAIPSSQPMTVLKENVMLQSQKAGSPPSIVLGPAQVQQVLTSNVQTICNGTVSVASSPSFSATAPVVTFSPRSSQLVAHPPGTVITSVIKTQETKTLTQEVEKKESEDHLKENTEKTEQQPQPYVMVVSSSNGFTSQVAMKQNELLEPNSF
In short: as §1

SPI1 = SPI1 (Homo sapiens, UniProt P17947 1-270); conditions: protein: recombinant; tags: N-terminal GST; dsDNA, one strand shown
In short: as §1

SPIB = SPIB (Homo sapiens, UniProt Q01892 1-262); conditions: protein: recombinant; tags: N-terminal GST; dsDNA, one strand shown
SPIB, sequence (Q01892 whole entry): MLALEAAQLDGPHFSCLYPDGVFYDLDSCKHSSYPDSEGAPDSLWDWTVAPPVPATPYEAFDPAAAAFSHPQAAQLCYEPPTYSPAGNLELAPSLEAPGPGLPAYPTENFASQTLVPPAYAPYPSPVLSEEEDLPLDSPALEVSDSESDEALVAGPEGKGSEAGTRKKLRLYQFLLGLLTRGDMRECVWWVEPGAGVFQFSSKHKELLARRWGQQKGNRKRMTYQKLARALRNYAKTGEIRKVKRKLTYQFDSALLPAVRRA
In short: as §1

ELK3 = biological target: T5, ELK3 (Homo sapiens, UniProt P41970 1-407); conditions: protein: recombinant; tags: N-terminal GST; dsDNA, one strand shown
T5 sequence: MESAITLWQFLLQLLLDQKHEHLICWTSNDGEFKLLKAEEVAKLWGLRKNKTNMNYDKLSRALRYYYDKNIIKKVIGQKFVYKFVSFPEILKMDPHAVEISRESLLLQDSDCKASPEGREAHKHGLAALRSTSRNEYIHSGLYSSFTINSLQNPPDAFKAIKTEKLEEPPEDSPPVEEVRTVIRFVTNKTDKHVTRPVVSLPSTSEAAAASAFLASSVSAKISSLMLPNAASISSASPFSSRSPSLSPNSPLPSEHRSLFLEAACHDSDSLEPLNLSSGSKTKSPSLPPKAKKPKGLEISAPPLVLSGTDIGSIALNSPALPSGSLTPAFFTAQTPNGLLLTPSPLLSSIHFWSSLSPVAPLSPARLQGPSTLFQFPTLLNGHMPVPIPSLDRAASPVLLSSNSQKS
In short: as §1

FEV = biological target: T6, FEV (Homo sapiens, UniProt Q99581 1-238); conditions: protein: recombinant; tags: N-terminal GST; dsDNA, one strand shown
T6 sequence: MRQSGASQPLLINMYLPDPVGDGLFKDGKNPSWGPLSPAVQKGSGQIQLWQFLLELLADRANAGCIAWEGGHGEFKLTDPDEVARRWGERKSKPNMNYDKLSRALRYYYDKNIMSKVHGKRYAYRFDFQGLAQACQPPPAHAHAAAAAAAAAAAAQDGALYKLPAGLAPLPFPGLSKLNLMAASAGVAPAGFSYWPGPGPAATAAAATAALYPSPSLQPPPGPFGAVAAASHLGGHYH
In short: as §1

ETV5 = ETV5 (Homo sapiens, UniProt P41161 1-510); conditions: protein: recombinant; tags: N-terminal GST; dsDNA, one strand shown
ETV5, sequence (P41161 whole entry): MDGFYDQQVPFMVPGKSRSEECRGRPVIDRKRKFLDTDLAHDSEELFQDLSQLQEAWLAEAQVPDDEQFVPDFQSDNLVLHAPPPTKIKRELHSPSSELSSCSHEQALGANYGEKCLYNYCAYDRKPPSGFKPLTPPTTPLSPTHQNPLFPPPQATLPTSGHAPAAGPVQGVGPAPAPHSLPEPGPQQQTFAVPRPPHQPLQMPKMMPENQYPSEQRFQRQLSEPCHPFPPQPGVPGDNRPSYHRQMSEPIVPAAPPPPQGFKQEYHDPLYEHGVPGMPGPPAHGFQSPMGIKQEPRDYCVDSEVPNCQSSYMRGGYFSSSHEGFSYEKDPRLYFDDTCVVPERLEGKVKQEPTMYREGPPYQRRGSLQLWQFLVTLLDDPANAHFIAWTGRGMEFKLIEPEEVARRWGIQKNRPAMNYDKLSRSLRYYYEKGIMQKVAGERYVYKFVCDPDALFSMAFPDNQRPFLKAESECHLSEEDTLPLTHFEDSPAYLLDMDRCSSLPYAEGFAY
In short: as §1

HSF1 = HSF1 (Homo sapiens, UniProt Q00613 1-529); conditions: protein: recombinant; tags: N-terminal GST; chain copies: 3; dsDNA, one strand shown
HSF1, sequence (Q00613 whole entry): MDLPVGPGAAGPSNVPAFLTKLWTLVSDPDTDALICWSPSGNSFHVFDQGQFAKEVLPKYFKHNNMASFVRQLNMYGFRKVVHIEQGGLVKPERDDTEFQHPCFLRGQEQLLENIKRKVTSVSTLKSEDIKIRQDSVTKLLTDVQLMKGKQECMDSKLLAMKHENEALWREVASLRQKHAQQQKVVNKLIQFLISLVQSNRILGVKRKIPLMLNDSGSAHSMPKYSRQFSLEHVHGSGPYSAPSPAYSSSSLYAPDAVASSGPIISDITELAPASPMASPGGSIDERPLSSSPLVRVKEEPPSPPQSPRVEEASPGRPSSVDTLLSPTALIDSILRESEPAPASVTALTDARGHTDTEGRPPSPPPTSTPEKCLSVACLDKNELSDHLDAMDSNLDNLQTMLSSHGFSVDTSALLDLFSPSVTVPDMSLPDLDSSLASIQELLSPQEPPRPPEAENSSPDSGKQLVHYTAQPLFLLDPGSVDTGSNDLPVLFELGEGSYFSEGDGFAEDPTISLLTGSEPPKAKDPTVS
In short: as §1

SPIC = biological target: T7, SPIC (Homo sapiens, UniProt Q8N5J4 1-248); conditions: protein: recombinant; tags: N-terminal GST; dsDNA, one strand shown
T7 sequence: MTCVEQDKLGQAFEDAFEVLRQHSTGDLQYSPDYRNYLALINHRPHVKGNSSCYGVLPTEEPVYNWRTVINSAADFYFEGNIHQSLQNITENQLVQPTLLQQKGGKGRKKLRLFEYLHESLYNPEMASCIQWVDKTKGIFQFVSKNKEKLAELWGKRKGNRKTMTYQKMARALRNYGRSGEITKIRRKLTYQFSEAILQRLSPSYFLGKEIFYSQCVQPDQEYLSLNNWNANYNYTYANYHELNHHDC
In short: as §1

ELF4 = ELF4 (Homo sapiens, UniProt Q99607 1-663); conditions: protein: recombinant; tags: N-terminal GST; dsDNA, one strand shown
ELF4, sequence (Q99607 whole entry): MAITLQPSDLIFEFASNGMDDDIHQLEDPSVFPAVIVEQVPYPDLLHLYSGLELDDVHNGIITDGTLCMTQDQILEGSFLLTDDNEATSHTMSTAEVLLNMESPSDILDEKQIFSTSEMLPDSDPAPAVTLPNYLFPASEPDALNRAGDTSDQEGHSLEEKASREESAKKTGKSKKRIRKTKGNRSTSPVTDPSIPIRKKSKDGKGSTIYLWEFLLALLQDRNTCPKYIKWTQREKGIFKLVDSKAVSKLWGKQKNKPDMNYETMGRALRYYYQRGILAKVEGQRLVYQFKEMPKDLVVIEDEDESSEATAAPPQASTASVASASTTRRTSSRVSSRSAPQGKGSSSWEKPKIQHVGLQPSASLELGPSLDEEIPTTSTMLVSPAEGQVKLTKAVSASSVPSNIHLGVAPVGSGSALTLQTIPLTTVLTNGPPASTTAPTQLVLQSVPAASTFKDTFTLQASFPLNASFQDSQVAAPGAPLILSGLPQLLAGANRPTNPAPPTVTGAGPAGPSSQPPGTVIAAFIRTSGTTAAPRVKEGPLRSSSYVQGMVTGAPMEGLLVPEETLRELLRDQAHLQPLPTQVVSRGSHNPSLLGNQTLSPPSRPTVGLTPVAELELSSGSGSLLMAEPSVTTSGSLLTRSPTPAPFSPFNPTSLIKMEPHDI
In short: as §1

ELK4 = biological target: T8, ELK4 (Homo sapiens, UniProt P28324-2 1-405); conditions: protein: recombinant; tags: N-terminal GST; dsDNA, one strand shown
T8 sequence: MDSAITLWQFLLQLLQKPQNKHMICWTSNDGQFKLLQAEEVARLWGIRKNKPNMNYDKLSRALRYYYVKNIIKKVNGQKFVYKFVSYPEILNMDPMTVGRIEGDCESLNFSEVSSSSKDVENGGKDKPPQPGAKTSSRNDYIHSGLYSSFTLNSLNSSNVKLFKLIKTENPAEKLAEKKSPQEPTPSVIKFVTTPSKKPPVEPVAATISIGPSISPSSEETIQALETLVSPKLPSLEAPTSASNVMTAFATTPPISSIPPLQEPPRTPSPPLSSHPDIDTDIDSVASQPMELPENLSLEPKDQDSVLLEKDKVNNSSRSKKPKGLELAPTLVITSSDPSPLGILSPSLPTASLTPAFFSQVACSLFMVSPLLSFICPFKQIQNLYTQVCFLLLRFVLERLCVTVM
In short: as §1

ELF3 = biological target: T9, ELF3 (Homo sapiens, UniProt P78545 1-371); conditions: protein: recombinant; tags: N-terminal GST; dsDNA, one strand shown
T9 sequence: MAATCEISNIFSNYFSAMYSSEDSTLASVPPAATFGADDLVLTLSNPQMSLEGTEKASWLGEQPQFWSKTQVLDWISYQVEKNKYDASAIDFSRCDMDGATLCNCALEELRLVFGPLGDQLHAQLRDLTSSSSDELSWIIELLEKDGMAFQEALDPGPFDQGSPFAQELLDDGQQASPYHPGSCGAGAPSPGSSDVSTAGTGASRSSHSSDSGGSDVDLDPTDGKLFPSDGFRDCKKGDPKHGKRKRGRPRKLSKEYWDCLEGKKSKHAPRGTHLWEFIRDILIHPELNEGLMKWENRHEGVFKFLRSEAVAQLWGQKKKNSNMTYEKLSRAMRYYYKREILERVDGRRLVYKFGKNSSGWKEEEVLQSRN
In short: as §1

CRX = CRX (Homo sapiens, UniProt O43186 1-299); conditions: protein: recombinant; tags: N-terminal GST; dsDNA, one strand shown
CRX, sequence (O43186 whole entry): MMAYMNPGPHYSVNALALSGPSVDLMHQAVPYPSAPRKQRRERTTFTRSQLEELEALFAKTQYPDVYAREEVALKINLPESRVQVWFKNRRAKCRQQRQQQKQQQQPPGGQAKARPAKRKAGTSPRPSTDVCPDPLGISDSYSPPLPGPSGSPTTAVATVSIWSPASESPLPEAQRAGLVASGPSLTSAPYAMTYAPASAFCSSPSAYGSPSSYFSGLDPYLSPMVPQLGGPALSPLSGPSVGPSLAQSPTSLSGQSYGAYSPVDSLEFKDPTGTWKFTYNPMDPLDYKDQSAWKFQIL
In short: as §1

ETV1 = ETV1 (Homo sapiens, UniProt P50549 1-477); conditions: protein: recombinant; tags: N-terminal GST; dsDNA, one strand shown
ETV1, sequence (P50549 whole entry): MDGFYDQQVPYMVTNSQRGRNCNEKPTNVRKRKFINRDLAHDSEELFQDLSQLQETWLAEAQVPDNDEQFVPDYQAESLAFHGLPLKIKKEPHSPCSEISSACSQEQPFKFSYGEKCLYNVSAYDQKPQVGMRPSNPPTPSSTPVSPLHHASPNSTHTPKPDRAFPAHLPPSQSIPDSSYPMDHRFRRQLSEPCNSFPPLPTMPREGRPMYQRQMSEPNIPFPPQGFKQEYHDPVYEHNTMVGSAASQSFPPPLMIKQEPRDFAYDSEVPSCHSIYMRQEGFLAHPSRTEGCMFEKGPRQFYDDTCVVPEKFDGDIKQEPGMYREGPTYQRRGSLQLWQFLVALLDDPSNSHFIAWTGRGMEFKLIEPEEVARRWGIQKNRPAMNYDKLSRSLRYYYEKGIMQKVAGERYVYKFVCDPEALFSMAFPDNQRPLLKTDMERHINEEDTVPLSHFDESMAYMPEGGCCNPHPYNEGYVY
In short: as §1

For CGATCA, the binding signal (FLI1) was 1.15 fold enrichment (6-mer frequency, TF over GST control), the binding signal (ELK1) was 1.13 fold enrichment (6-mer frequency, TF over GST control) and the binding signal (GABPA) was 1.15 fold enrichment (6-mer frequency, TF over GST control). For the same sequence, the binding signal (ERG) was 1.07 fold enrichment (6-mer frequency, TF over GST control), the binding signal (ELF1) was 1.2 fold enrichment (6-mer frequency, TF over GST control) and the binding signal (SPI1) was 1.02 fold enrichment (6-mer frequency, TF over GST control). For the same sequence, the binding signal (SPIB) was 1.06 fold enrichment (6-mer frequency, TF over GST control), the binding signal (ELK3) was 1.23 fold enrichment (6-mer frequency, TF over GST control) and the binding signal (FEV) was 1.04 fold enrichment (6-mer frequency, TF over GST control). For the same sequence, the binding signal (ETV5) was 1.03 fold enrichment (6-mer frequency, TF over GST control), the binding signal (HSF1) was 1.22 fold enrichment (6-mer frequency, TF over GST control) and the binding signal (SPIC) was 1.06 fold enrichment (6-mer frequency, TF over GST control). The binding signal (ELF4) was 1.06 fold enrichment (6-mer frequency, TF over GST control), the binding signal (ELK4) was 1.07 fold enrichment (6-mer frequency, TF over GST control) and the binding signal (ELF3) was 1.07 fold enrichment (6-mer frequency, TF over GST control). The binding signal (CRX) was 1.16 fold enrichment (6-mer frequency, TF over GST control) and the binding signal (ETV1) was 1.04 fold enrichment (6-mer frequency, TF over GST control).
